Laboratory results taken from PubChem BioAssay AID1159580 (chemical genetic matrix, 2015).
In all, about 5,500 compounds went through this assay and about 2,000 (36%) were called active. About 18% were inconclusive and are not listed. No stated cut-off is given here; in the data, active means normalized growth mostly below about 0.91 (no sharp cut-off); inconclusive means no clear call, values can overlap the other calls; inactive means mostly above about 0.92. The list shows a part of the results.

Test: chemical genetic growth profiling, strain panel (AID 1159580);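 further: tested at 20 µM; growth read once vehicle control cultures reached saturation at 30 °C; 1 = growth at the plate median or of vehicle wells; lower values mean less growth of the strain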
Conditions: growth OD
[1] = S. cerevisiae deletion strains, locus YAL040C, strain CLN3, hits give low values
[2] = S. cerevisiae deletion strains, locus YCL061C, strain MRC1 (second series), hits give low values
[3] = S. cerevisiae deletion strains, locus YDR150W, strain NUM1, hits give low values
[4] = S. cerevisiae deletion strains, locus YDR363W, strain ESC2, hits give low values
[5] = S. cerevisiae deletion strains, locus YER002W, strain NOP16, hits give low values
[6] = S. cerevisiae deletion strains, locus YMR263W, strain SAP30, hits give low values
[7] = S. cerevisiae deletion strains, locus YMR307W, strain GAS1, hits give low values
[8] = S. cerevisiae deletion strains, locus YNL175C, strain NOP13, hits give low values
[9] = S. cerevisiae deletion strains, locus YNL197C, strain WHI3, hits give low values
[10] = S. cerevisiae deletion strains, locus YNL224C, strain SQS1, hits give low values
[11] = S. cerevisiae deletion strains, locus YOR083W, strain WHI5 (second series), hits give low values
[12] = S. cerevisiae deletion strains, locus YPL055C, strain LGE1, hits give low values
[13] = S. cerevisiae deletion strains, locus YAL013W, strain DEP1, hits give low values
[14] = S. cerevisiae deletion strains, locus YJR075W, strain HOC1, hits give low values
[15] = S. cerevisiae deletion strains, locus YNL153C, strain GIM3, hits give low values
[16] = S. cerevisiae deletion strains, locus YNL322C, strain KRE1, hits give low values
[17] = S. cerevisiae deletion strains, locus YPL241C, strain CIN2, hits give low values

Measured: normalized growth

CNC(=O)c1cc2c(cn1)[nH]c1ccccc12
inactive: [1] 1.01 | [2] 1.01 | [3] 1 | [4] 1.01 | [5] 0.995 | S. cerevisiae deletion strains, locus YGR229C, strain SMI1, hits give low values 1.05 | [6] 1 | [7] 0.997 | S. cerevisiae deletion strains, locus YNL128W, strain TEP1, hits give low values 0.97 | [8] 0.986 | [9] 0.983 | [10] 0.989 | [11] 0.993 | [12] 1.02

C=CC1CN2CCC1CC2C(OC(C)=O)c1ccnc2ccc(OC)cc12 (configuration not stated)
inactive: [13] 1.01 | S. cerevisiae deletion strains, locus YBR229C, strain ROT2, hits give low values 0.993 | S. cerevisiae deletion strains, locus YDL101C, strain DUN1, hits give low values 1 | [3] 1.02 | S. cerevisiae deletion strains, locus YEL061C, strain CIN8, hits give low values 0.957 | S. cerevisiae deletion strains, locus YGR078C, strain PAC10, hits give low values 1 | S. cerevisiae deletion strains, locus YHR030C, strain SLT2, hits give low values 1.06 | S. cerevisiae deletion strains, locus YHR087W, strain rtc3, hits give low values 0.95 | S. cerevisiae deletion strains, locus YJL187C, strain SWE1, hits give low values 1.01 | S. cerevisiae deletion strains, locus YJR043C, strain POL32, hits give low values 1 | [14] 0.997 | S. cerevisiae deletion strains, locus YKL190W, strain CNB1, hits give low values 0.982 | S. cerevisiae deletion strains, locus YLR039C, strain RIC1, hits give low values 1.06 | S. cerevisiae deletion strains, locus YLR058C, strain SHM2 (second series), hits give low values 1 | S. cerevisiae deletion strains, locus YLR085C, strain ARP6, hits give low values 0.975 | S. cerevisiae deletion strains, locus YLR262C, strain YPT6, hits give low values 1.06 | S. cerevisiae deletion strains, locus YML094W, strain GIM5, hits give low values 0.997 | S. cerevisiae deletion strains, locus YMR219W, strain ESC1, hits give low values 1 | [6] 0.984 | [7] 0.916 | [15] 1.02 | S. cerevisiae deletion strains, locus YNL298W, strain CLA4 (second series), hits give low values 0.967 | [16] 1 | S. cerevisiae deletion strains, locus YNR030W, strain Alg12, hits give low values 0.998 | [12] 0.999 | [17] 1 | S. cerevisiae deletion strains, locus YPR135W, strain CTF4, hits give low values 1 | S. cerevisiae strains, strain wild type, hits give low values 0.974

CNCCC(Oc1ccccc1OC)c1ccccc1 (configuration not stated)
inactive: [13] 0.996 | [1] 1.01 | [2] 1 | [3] 1.01 | [4] 1 | [5] 1 | [14] 1.01 | [15] 1.03 | [8] 1 | [9] 1.01 | [10] 1.01 | [16] 1 | [11] 1.03 | [12] 1.02 | [17] 0.996
